Here are results for 27 compounds from the supplement of paper PMC12494721.

Molecules are shown by their SMILES. Where a name gives a salt, the structure may show the parent alone.

For the test, the system named is Escherichia coli IAI1. Kind of test: fold change of Cadaverine concentration vs plate DMSO controls (fold change (ratio)); higher = more amine produced, active = hit call of the paper (significant change in both replicates, either direction). Particulars: incubation time: 27 h, anaerobic, 37 °C. The essentials: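 Using LC–triple-quadrupole MS with dynamic MRM, amines were quantified against external calibration curves and corrected for drift within each batch. Samples were whole anaerobic mGAM cultures of four gut strains, grown 27 h at 37 °C from OD 0.1 before 1:1 dilution, extracted with cold acetonitrile/methanol containing 0.1% formic acid and centrifuged. Compounds were present at 20 µM final (sweeteners at 50 µM final). The numbers are fold changes versus plate DMSO controls, each the mean of 2 biological replicates.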
On to `CC#C[C@]1(O)CC[C@H]2[C@@H]3CCC4=CC(=O)CCC4=C3[C@@H](c3ccc(N(C)C)cc3)C[C@@]21C` [Mifepristone] (20 µM), for which the “fold change of Cadaverine concentration” value is 1.01 (inactive). Regarding `C[C@]12CC[C@@H]3c4ccc(O)cc4CC[C@H]3[C@@H]1CCC2=O` [Estrone] (20 µM), the “fold change of Cadaverine concentration” value is 1.02 (inactive). `O=C(O)c1cccnc1Nc1cccc(C(F)(F)F)c1` [Niflumic acid] (20 µM): the “fold change of Cadaverine concentration” value was 0.996 (inactive).

Take `OCCN1CCN(CCCN2c3ccccc3C=Cc3ccccc32)CC1` [Opipramol dihydrochloride] (20 µM): the “fold change of Cadaverine concentration” value is 1.04 (inactive). Regarding `COCC1=C(C(=O)OC(C)OC(=O)OC(C)C)N2C(=O)[C@@H](NC(=O)/C(=N\OC)c3csc(N)n3)[C@H]2SC1` (some centres not stated) [Cefpodoxime proxetil] (20 µM), the “fold change of Cadaverine concentration” value was 1.43 (active). For the compound `CN(CCOc1ccc(CC2SC(=O)NC2=O)cc1)c1ccccn1` (configuration not stated) [Rosiglitazone hydrochloride] (20 µM), the “fold change of Cadaverine concentration” value was 0.926 (inactive). As for `CC(C(=O)O)c1ccc(-c2ccccc2)c(F)c1` (configuration not stated) [Flurbiprofen] (20 µM), the “fold change of Cadaverine concentration” value is 1 (inactive). In the case of `CCCCc1oc2ccc(NS(C)(=O)=O)cc2c1C(=O)c1ccc(OCCCN(CCCC)CCCC)cc1` [Dronedarone hydrochloride] (20 µM), the “fold change of Cadaverine concentration” value was 0.996 (inactive). As to `O=C(COc1ccc(Cl)cc1)N1CCN(Cc2ccc3c(c2)OCO3)CC1` [Fipexide hydrochloride] (20 µM), the “fold change of Cadaverine concentration” value was 0.953 (inactive).

`CCCCCCCCCCCCCCCC[N+](C)(C)CCN(Cc1ccc(OC)cc1)c1ncccn1` [Thonzonium bromide] (20 µM): the “fold change of Cadaverine concentration” value is 0.984 (inactive).

Consider `C#C[C@]1(O)CC[C@H]2[C@@H]3CCc4cc(OC)ccc4[C@H]3CC[C@@]21C` [Mestranol] (20 µM), for which the “fold change of Cadaverine concentration” value was 1.01 (inactive). The value for `OC(CCN1CCCCC1)(c1ccccc1)C1CCCCC1` (configuration not stated) [Trihexyphenidyl-D,L hydrochloride] (20 µM) was 0.697 (inactive). In the case of `O=C(Cn1cnnn1)N[C@@H]1C(=O)N2C(C(=O)O)=C(CSc3nncs3)CS[C@H]12` [Ceftezole] (20 µM), the “fold change of Cadaverine concentration” value was 1.61 (inactive). For `CCOc1ccc(NC(N)=O)cc1` [(4-Ethoxyphenyl)urea] (50 µM), the “fold change of Cadaverine concentration” value is 1.11 (inactive). The value for `NC(=O)c1ncn([C@@H]2O[C@H](CO)[C@@H](O)[C@H]2O)n1` [Ribavirin] (20 µM) was 1.09 (inactive); that for `CC1(C)S[C@@H]2[C@H](NC(=O)C(C(=O)O)c3ccccc3)C(=O)N2[C@H]1C(=O)O` (some centres not stated) [Carbenicillin disodium salt] (20 µM) was 1.79 (active); that for `O=C(c1ccccc1)c1ccc2n1CCC2C(=O)O` (configuration not stated) [Ketorolac tromethamine] (20 µM) was 1.07 (inactive). `CN(C(=O)CN(CCO)CC(=O)N(C)C(C)(C)Cc1ccccc1)C(C)(C)Cc1ccccc1` [Oxethazaine] (20 µM): the “fold change of Cadaverine concentration” value is 1.01 (inactive). As to `CCOC(=O)[C@H](CCc1ccccc1)N[C@@H](C)C(=O)N1Cc2ccccc2C[C@H]1C(=O)O` [Quinapril hydrochloride] (20 µM), the “fold change of Cadaverine concentration” value was 0.999 (inactive).

Consider `CC[N+]1(CC)CCC(=C(c2ccccc2)c2ccccc2)C1C` (configuration not stated) [Prifinium Bromide] (20 µM), for which the “fold change of Cadaverine concentration” value is 0.989 (inactive). The value for `O=P(O)(O)C(Cl)(Cl)P(=O)(O)O` [Clodronate disodium] (20 µM) was 1.03 (inactive); that for `CCOC(=O)[C@@](C)(N)Cc1ccc(O)c(O)c1` [Methyldopate hydrochloride] (20 µM) was 0.898 (inactive). As for `O=C(NCCO[N+](=O)[O-])c1cccnc1` [Nicorandil] (20 µM), the “fold change of Cadaverine concentration” value is 0.981 (inactive). As to `CN1CCN(c2c(F)cc3c(=O)c(C(=O)O)cn(CCF)c3c2F)CC1` [Fleroxacin] (20 µM), the “fold change of Cadaverine concentration” value is 0.26 (active). The value for `Cn1c(=O)c2c(ncn2CC(=O)O)n(C)c1=O` [Acefylline] (20 µM) was 1.01 (inactive); that for `CC(=O)[C@H]1CC[C@H]2[C@@H]3C[C@H](C)C4=CC(=O)CC[C@]4(C)[C@H]3[C@@H](O)C[C@]12C` [Medrysone] (20 µM) was 1.02 (inactive); that for `C=C1c2c(Cl)ccc(O)c2C(O)=C2C(=O)[C@]3(O)C(O)=C(C(N)=O)C(=O)[C@@H](N(C)C)[C@@H]3[C@@H](O)[C@H]12.O=C(O)c1cc(S(=O)(=O)O)ccc1O` [Meclocycline sulfosalicylate] (20 µM) was 0.447 (active).
